According to PubChem BioAssay AID430 (Sanford-Burnham Center for Chemical Genomics, 2006):
Out of some 63,000 compounds screened, about 1,100 (1.7%) were called active. The entries come from a sample that favours actives as a whole. Measured potencies and affinities stand elsewhere. A number with no mark means an inactive call. No stated cut-off is given here; in the data, active means cytotoxicity above about 50%; inactive means the rest.

Experiment: cytotoxicity in HPDE-C7 cells, cell-based, fluorescence, HTS (AID 430);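 further: cells exposed to compound for 48 hours before viability readout; 0% = vehicle and 100% = reference cytotoxic drug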
Conditions: HPDE-C7 pancreatic duct cells viability, at 10 µM, stronger effect = higher value
For CCC1C(O)=C(c2ccccn2)C(=N)N1c1ccccc1 (configuration not stated), the cytotoxicity was 0.3%. With COc1ccc(-n2nnnc2-c2cccnc2)cc1 the cytotoxicity was -6.7%. Work on Cc1onc(-c2ccccc2)c1C(=O)Nc1cccc2nsnc12 yielded a cytotoxicity of -11.7%. In the case of Cc1ccc2nc(-c3ccccn3)cc(C(=O)N3CCN(c4ncccn4)CC3)c2c1, the cytotoxicity is reported as 8.9%. With CCCCOc1ccc(C(=O)Nc2ccncc2)cc1 the cytotoxicity was 7.8%. CCN1CCN(c2ncc3c(n2)CC(c2ccc(OC)c(OC)c2)CC3=O)CC1 (configuration not stated) showed a cytotoxicity of 7.7%. Work on Cc1ccc(C(=O)NCc2ccc3c(c2)OCO3)cc1S(=O)(=O)N1CCOCC1 yielded a cytotoxicity of -5.3%. Work on O=C(NC1CCCC1)c1cnc2n(c1=O)CCS2 yielded a cytotoxicity of -10.2%. Work on CCN(CC)C(C(=O)Nc1ccc2c(c1)OCO2)c1ccccc1 (configuration not stated) yielded a cytotoxicity of 5%. Molecule Cc1c(-c2nc(N)nc(Nc3ccccc3F)n2)oc2ccccc12 has a cytotoxicity of 15%. With N#CCSc1nc2cc(C(=O)N3CCC(C(N)=O)CC3)ccc2c2nc3ccccc3n12 the cytotoxicity was 75.7% (active). In the case of COc1ccc2nc(SCC(=O)NC(C)C)[nH]c2c1, the cytotoxicity is reported as -13.4%. COc1cc(NC(=O)Cc2nn(C)c(=O)c3ccccc23)cc(OC)c1 showed a cytotoxicity of 19.8%. COc1ccc(CCN(Cc2nc3ccccc3c(=O)[nH]2)C(=O)c2ccco2)cc1OC showed a cytotoxicity of -3%. With Cc1ccc(S(=O)(=O)C(C#N)c2nc3ccccc3nc2N2CC(C)OC(C)C2)cc1C (configuration not stated) the cytotoxicity was 50% (active). Work on Cc1cc(C)n(-c2nncc(-c3ccccc3)n2)n1 yielded a cytotoxicity of 0.6%. For COc1ccc(NC(=O)CN(C)S(=O)(=O)c2cccc3cccnc23)cc1, the cytotoxicity was -4.1%. Molecule COc1cc(C2c3c(-c4cc(C)cc(C)c4O)n[nH]c3C(=O)N2CCCO)cc(OC)c1OC (configuration not stated) has a cytotoxicity of 0.6%. COC(=O)C1(C)NC(c2cccs2)C2C(=O)N(c3ccc(F)cc3)C(=O)C21 (configuration not stated) showed a cytotoxicity of 3.3%. CCCn1c(SCC(=O)Nc2cccc(C)n2)nnc1-c1ccco1 showed a cytotoxicity of -2%. Clc1ccccc1-c1nnc2sc(-c3ccncc3)nn12 showed a cytotoxicity of -13.4%. For Cc1cccn2c(=O)c3cc(C(=O)N4CCN(c5ccccc5)CC4)n(C)c3nc12, the cytotoxicity was -18.3%. Cc1ccc(S(=O)(=O)Nc2nc3ccccc3nc2NCc2ccco2)cc1C showed a cytotoxicity of -2.8%. In the case of N#CC1=C(N)Oc2cc(N)ccc2C1C1CCCCC1 (configuration not stated), the cytotoxicity is reported as 22.2%. CN(C)/C=C1/Sc2ccccc2C1=O gave a cytotoxicity of -34.3%. Cc1cc2n(n1)C(c1sccc1C)Nc1c(C)cccc1-2 (configuration not stated) gave a cytotoxicity of -3.2%. Work on COc1ccc(CN(C2CCCC2)S(=O)(=O)c2ccc(-n3cnnn3)cc2)cc1OC yielded a cytotoxicity of -39.1%. O=C(CCCC(=O)N(CC(=O)NC1CCCC1)C1CCCC1)Nc1ccccn1 gave a cytotoxicity of -20.8%. For COc1ccc(Br)cc1S(=O)(=O)N(CC(=O)N1CCOCC1)c1ccccc1, the cytotoxicity was -5.3%. For Cn1c(Cn2nnc3ccccc32)nnc1SCC(=O)N1c2ccccc2Sc2ccccc21, the cytotoxicity was -9.1%. With Cc1cc(C(=O)Nc2c(F)cc(F)cc2Br)no1 the cytotoxicity was 0.9%. For CCOc1ccc(N(CC(N)=O)S(=O)(=O)c2ccc(F)cc2)cc1, the cytotoxicity was -0.6%. For CCOC(=O)C(C#N)c1ccccn1 (configuration not stated), the cytotoxicity was -13.9%. Work on Cc1nc(Nc2ccncc2)c2oc3ccccc3c2n1 yielded a cytotoxicity of -28.9%. Work on O=C(c1cccc(F)c1)N1CCN(c2cccc(Cl)c2)CC1 yielded a cytotoxicity of 36.5%. Cc1nc2c3c(-c4ccccc4)c(-c4ccccc4)oc3ncn2n1 showed a cytotoxicity of -9.4%. For COc1ccc(-c2noc(CCC(=O)N3CCN(Cc4ccccc4)CC3)n2)cc1, the cytotoxicity was -6.2%. Work on CCN=C1SC(C(=O)NCCc2ccccc2)CC(=O)N1CC (configuration not stated) yielded a cytotoxicity of 5.8%. With Cc1c(C(=O)NCCC2=CCCCC2)oc2ccc(S(=O)(=O)N3CCC4(CC3)OCCO4)cc12 the cytotoxicity was 35.3%. Brc1ccc2[nH]ncc2c1 showed a cytotoxicity of -5.6%. With CCOC(=O)c1ccc2ncc(C(=O)OCC)c(NCCCN3CCOCC3)c2c1 the cytotoxicity was 3%. CCCCc1ccc(NC(=O)OC)cc1 showed a cytotoxicity of -16.3%. With O=c1nc(-c2ccccc2)cc(-c2ccccc2)[nH]1 the cytotoxicity was -1.2%. With Cc1cc(NCCN2CCOCC2)n2ncc(-c3ccc(Cl)cc3)c2n1 the cytotoxicity was 9.8%. In the case of O=C(CSc1nnc(-c2cnccn2)n1Cc1ccco1)c1ccccc1, the cytotoxicity is reported as -4.8%. With CCOCC(=O)Nc1ccc(S(=O)(=O)NCCc2ccccc2)cc1 the cytotoxicity was 4.2%. Work on Cc1ccc(-n2c(=O)cc(N3CC(C)CC(C)C3)[nH]c2=O)cc1 (configuration not stated) yielded a cytotoxicity of -15.2%. In the case of COc1ccc(OC)c(N/C(=N\c2nc(C)cc(C)n2)NC(=O)c2ccco2)c1, the cytotoxicity is reported as -5.6%. With CCCCS(=O)(=O)C(=C1Nc2ccccc2N1)S(=O)(=O)CCCC the cytotoxicity was -0.6%. For Cc1c(-c2nc(N)nc(Nc3ccccc3)n2)oc2ccccc12, the cytotoxicity was 52.8% (active). For COCCn1c(SCC(=O)N2CCCC2)nnc1-c1ccoc1C, the cytotoxicity was 5.7%. In the case of O=C(CSc1nc2ccccc2s1)NC(=O)NCc1ccco1, the cytotoxicity is reported as 82.9% (active). Molecule CCN(CC)CCCNC(=O)C1CCN(C(=O)c2cc3sccc3n2Cc2ccc(F)cc2)CC1 has a cytotoxicity of 20.7%. Work on CC1CN(C2CCCCC2)c2nc3c(c(=O)[nH]c(=O)n3C)n2C1 (configuration not stated) yielded a cytotoxicity of -2%. For COc1ccc(-c2cc(-c3ccccc3O)[nH]n2)cc1OC, the cytotoxicity was 51.6% (active). With Cc1ccc(-n2ncc(C(=O)N3CCc4ccccc4C3)c2NC(=O)c2ccco2)cc1C the cytotoxicity was 71.2% (active). For O=C(Nc1ccc(S(=O)(=O)NCCc2ccccc2)cc1)c1ccc(Br)o1, the cytotoxicity was 12%. In the case of CC(=O)C1=C(C)OC(N)=C(C#N)C1c1ccco1 (configuration not stated), the cytotoxicity is reported as -2.2%. CC1=NOC2(C1)N(C)c1ccccc1C2(C)C (configuration not stated) showed a cytotoxicity of -10.1%. Work on O=C(Nc1nc2c(s1)COc1ccccc1-2)c1cccs1 yielded a cytotoxicity of 9.6%. With O=C(C1CCN(S(=O)(=O)c2cccc3cccnc23)CC1)N1CCCC1 the cytotoxicity was -7.2%. With CCN1CCN(C(=O)c2nn(-c3ccc(OC)cc3)c(=O)c3c2c2ccccc2n3C)CC1 the cytotoxicity was -10.7%. In the case of CCCCN(CCCC)S(=O)(=O)c1ccc(C(=O)Nc2nnc(COC)o2)cc1, the cytotoxicity is reported as 75.3% (active). In the case of CCCCOc1ccc(-c2c(C#N)c(N)nc(SCC(N)=O)c2C#N)cc1, the cytotoxicity is reported as 82.5% (active). C=CCn1c(NC(=O)c2ccccc2Cl)c(C#N)c2nc3ccccc3nc21 gave a cytotoxicity of 17.3%. In the case of Cc1nc(-c2ccccc2)cc(=O)[nH]1, the cytotoxicity is reported as 4%. In the case of O=C1CC(N2CCN(c3nc4ccccc4s3)CC2)C(=O)N1Cc1cccs1 (configuration not stated), the cytotoxicity is reported as 12.3%.
